This is an account of results in PubChem BioAssay.

Several values for one entry are separate records, joined by “and”; a condition that tells them apart may be missing. Equal entries are not always repeated. Records with an inconclusive call do not appear. Activity calls are given as the source filed them.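 Rule for the calls, unless noted: active = compounds whose cell count with miR-34 switched on is under 0.7 times the count with it off; inactive = the rest.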

Test [1] is described as follows: Wnt pathway potentiators raising nuclear beta-catenin – imaging, WNT3A-conditioned medium, mouse C2C12, NPC library, primary screen (AID 1117326; in the data active = nuclear beta-catenin stimulation mostly above about 4.2%, no sharp cut-off; inactive = mostly below about 10%). The settings on record: stronger effect = higher value.
Test [2] can be described thus: stimulators of insulin release from INS-1E, primary screen, cell-based, 5 mM glucose, NPC library (AID 1117329;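 active = compound raises insulin release from rat beta cells at 5 mM glucose, no numeric limit stated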). The settings on record: rat INS-1E insulin secretion, at 10 µM, stronger effect = higher value.
Test [3] can be described thus: growth inhibition of GSK3B-pretreated HCT116 cells – cell-based, CellTiter-Glo, 0.2 to 20 µM (AID 1117336;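 active = compounds lowering colon cancer cell viability after pretreatment blocking the GSK3B kinase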). To be noted: HCT116 viability after GSK3B inhibitor, at 20 µM, stronger effect = higher value. A general note: Cellular ATP, detected with luciferase, serves as a proxy for viable cell number.
Test [4] is described as follows: inhibition of endothelial tube formation, primary screen, imaging, VEGF stimulated, CD31 staining, tube area, NPC library (AID 1117340;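 active = compound that reduces growth-factor-driven endothelial tube area in a mixed cell culture, no cutoff stated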). The settings on record: VEGF-stimulated ADSC/ECFC co-culture, at 10 µM, stronger effect = higher value.
The nature of test [5]: GLP1 release stimulators, primary, NCI-H716, NPC library (AID 1117341;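 active = compound raises GLP1 secretion from the human gut endocrine cells, with no numeric limit stated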). To be noted: NCI-H716 cells, at 10 µM, stronger effect = higher value.
Test [6] is described as follows: HCT116 colon cancer cell growth inhibition, primary screen, CellTiter-Glo luminescence, NPC library (AID 1117342;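 active = compounds that lower survival of HCT116 colon cancer cells in the luminescence readout, no numeric limit stated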). To be noted: at 20 µM (top of the series).
Test [7] in a line: reduced SW480 viability measured with CellTiter-Glo, NPC library, primary (AID 1117343;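 active = compounds that lower viability of the colon cancer cells in the luminescence readout, with no numeric limit stated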). The settings on record: CellTiter-Glo luminescence; at 20 µM (top of the series) unless noted.
Test [8] can be described thus: NPC library primary testing for decreased DLD-1 cell viability via CellTiter-Glo (AID 1117346;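 active = compounds that lower survival of DLD-1 colon cancer cells in the luminescence readout, no cutoff given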). The settings on record: DLD-1 viability, CellTiter-Glo luminescence; at 20 µM (top of the series).
The nature of test [9]: viability loss with induced miR-34 in A549 – imaging, A549 dox-inducible miR-34, nuclei and caspase counts, primary screen (AID 1347080). To be noted: A549 miR-34 inducible, Hoechst nuclei count, 48 h.
A short description of test [10]: MELAS cybrid and Rieske KO viability enhancers – cell-based, MELAS cybrids, Rieske KO mouse fibroblasts, CellTiter-Glo, primary screen (AID 1508586;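 active = mean z-score across replicates of 1.96 or higher in either the MELAS or the Rieske mutant cell line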;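 note: z relative to plate mean and SD of compound and empty wells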). To be noted: low glucose.
In test [11] the target is NAD(+) hydrolase SARM1 (Homo sapiens) (UniProt Q6SZW1). The test can be described thus: blocking NAD cleavage by SARM1 SAM-TIR – cell lysate, NAD-Glo luminescence (AID 1508614;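 active = compound whose remaining NAD level is above about 45 nM, limit read from the data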;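 note: higher remaining NAD means stronger inhibition of SARM1 NADase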). To be noted: SAM-TIR HEK293T lysate NADase, at 1 µM, stronger effect = higher value.
NAD(+) hydrolase SARM1 (Homo sapiens), sequence (Q6SZW1 whole entry, looked up): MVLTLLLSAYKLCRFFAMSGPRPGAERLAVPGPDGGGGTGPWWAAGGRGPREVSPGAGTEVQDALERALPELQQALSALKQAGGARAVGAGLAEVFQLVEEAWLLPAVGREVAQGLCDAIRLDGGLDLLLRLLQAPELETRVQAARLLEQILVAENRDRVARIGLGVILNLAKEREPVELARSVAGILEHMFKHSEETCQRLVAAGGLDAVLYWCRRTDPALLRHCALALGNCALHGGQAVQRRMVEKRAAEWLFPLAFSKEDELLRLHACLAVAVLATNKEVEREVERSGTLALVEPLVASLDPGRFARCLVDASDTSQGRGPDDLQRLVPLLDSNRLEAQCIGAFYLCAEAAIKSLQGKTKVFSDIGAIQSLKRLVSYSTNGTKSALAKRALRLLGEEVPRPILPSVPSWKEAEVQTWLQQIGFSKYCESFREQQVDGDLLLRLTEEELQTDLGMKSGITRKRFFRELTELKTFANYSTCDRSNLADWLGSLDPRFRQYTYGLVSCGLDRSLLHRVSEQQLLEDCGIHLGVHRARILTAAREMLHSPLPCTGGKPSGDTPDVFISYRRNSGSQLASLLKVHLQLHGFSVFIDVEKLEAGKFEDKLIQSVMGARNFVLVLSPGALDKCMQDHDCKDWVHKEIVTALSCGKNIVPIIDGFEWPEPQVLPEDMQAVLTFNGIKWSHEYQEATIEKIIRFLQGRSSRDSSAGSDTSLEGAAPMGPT
In test [12] the target is ATP-dependent translocase ABCB1 (Homo sapiens) (UniProt P08183). The test can be described thus: P-glycoprotein substrate transport blockade – cell-based (AID 377; in the data active = fluorescence slope change above about 50%). The settings on record: MDR1-expressing cells, fluorescent substrate accumulation slope; stronger effect = higher value; concentration not given here.
ATP-dependent translocase ABCB1 (Homo sapiens), sequence (P08183 whole entry, looked up): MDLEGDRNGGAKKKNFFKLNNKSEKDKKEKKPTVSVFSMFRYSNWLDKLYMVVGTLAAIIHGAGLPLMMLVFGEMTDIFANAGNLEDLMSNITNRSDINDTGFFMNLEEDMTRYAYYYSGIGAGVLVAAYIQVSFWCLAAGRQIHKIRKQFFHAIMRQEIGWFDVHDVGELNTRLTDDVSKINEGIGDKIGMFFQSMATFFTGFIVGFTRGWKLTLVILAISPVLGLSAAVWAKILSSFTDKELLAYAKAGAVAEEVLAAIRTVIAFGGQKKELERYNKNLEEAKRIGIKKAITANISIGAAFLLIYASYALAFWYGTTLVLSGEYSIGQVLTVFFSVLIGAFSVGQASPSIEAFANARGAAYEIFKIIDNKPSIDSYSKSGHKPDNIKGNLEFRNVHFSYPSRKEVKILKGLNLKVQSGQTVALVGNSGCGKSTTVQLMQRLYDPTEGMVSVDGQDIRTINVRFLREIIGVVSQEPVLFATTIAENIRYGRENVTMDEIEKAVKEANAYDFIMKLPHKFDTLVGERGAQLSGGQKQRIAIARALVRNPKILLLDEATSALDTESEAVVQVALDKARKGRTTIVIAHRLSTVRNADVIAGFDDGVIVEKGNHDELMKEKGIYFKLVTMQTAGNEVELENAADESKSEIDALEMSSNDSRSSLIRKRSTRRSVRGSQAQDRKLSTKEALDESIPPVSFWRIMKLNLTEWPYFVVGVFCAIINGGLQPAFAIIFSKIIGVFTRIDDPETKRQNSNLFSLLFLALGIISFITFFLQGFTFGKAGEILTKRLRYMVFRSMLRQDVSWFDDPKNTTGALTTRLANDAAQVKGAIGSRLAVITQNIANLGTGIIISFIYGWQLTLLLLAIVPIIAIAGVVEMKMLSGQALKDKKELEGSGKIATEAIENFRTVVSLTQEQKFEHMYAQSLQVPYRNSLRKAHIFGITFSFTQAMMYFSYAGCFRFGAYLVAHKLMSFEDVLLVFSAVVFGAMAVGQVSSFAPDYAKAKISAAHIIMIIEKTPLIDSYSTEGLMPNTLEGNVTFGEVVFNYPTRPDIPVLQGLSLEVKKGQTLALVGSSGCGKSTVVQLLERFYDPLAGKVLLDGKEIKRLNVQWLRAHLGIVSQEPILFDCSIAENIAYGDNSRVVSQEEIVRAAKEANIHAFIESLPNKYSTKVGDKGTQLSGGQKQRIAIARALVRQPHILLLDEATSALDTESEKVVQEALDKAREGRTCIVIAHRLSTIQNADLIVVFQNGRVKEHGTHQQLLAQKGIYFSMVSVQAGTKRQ
A short description of test [13]: compounds altering viability of human ES cells (AID 493140; call rule not given here;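 note: cells exposed to compounds for four days before counting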). The settings on record: human embryonic stem cell survival screen; stronger effect = higher value.
Test [14] is described as follows: P. berghei load reduction in hepatocytes – cell-based, HepG2, luciferase luminescence, HepG2 viability, primary screen (AID 624349; in the data active = parasite load remaining mostly below about 12%, no sharp cut-off; inactive = mostly above about 10%;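 note: 100% = mean of DMSO negative control wells on the same plate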). To be noted: P. berghei liver stage in HepG2, luciferase luminescence, concentration not given here; parasite load remaining: stronger effect = lower value; viability: measured here: HepG2 viability without parasites.
In test [15] the target is Mitogen-activated protein kinase 7 (Homo sapiens) (UniProt Q13164). The test can be described thus: Gal4-ERK5 driven luciferase induction – cell-based, HTS, primary screen (AID 1508626;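 active = luciferase signal above three times the same-plate solvent-only control wells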;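 note: luciferase driven by Gal4-ERK5 fusion binding five Gal4 sites before minimal TATA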). To be noted: HeLa Gal4-ERK5 transactivation, 18 h, at 5 µM, stronger effect = higher value.
Mitogen-activated protein kinase 7 (Homo sapiens), sequence (Q13164 whole entry, looked up, the tested form may be a part): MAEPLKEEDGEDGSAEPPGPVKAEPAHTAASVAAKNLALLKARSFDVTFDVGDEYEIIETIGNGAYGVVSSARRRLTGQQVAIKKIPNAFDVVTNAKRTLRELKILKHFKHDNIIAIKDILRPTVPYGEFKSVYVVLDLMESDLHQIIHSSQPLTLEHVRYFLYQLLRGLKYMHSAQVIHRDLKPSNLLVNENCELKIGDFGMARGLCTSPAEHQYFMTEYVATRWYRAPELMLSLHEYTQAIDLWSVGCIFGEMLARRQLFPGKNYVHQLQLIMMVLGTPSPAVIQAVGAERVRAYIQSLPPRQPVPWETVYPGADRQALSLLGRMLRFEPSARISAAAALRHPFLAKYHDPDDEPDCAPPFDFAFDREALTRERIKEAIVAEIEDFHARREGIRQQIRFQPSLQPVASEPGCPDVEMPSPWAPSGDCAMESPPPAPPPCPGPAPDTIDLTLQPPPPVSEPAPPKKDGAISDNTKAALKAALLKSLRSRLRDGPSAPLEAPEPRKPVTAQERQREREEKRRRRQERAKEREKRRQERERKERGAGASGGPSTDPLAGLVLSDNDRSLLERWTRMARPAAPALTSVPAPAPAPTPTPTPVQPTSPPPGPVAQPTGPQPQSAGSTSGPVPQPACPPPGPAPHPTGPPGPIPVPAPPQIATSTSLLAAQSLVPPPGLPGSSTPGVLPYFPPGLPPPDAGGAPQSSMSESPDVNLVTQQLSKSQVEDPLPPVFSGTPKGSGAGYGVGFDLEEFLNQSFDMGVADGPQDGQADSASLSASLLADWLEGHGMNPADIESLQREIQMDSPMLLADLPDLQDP
Test [16] is described as follows: galactose survival enhancers in mitochondrial complex I cybrids – cell-based, galactose medium, ATP luminescence, primary screen (AID 1645843;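 active = z-score of at least 1.8 in each of two replicates, scored against plate mean and spread of sample wells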;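 note: positive z means more ATP and so rescue of galactose-driven cybrid death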). To be noted: complex I mutant cybrid cells, 72 h, stronger effect = higher value.
Setting [17] is: stronger effect = lower value, cell number ratio, induced over uninduced.
Setting [18] is: measured here: relative caspase fold change +Dox/-Dox.
The mark [19] stands for this setting: measured here: total cells with miR-34 induction, stronger effect = lower value.
The mark [20] stands for this setting: measured here: total cells without miR-34 induction.
Where [21] appears, read: MELAS cybrid survival, CellTiter-Glo 48 h, stronger effect = higher value.
Where [22] appears, read: Rieske KO mouse fibroblast survival, CellTiter-Glo 72 h.

On to `Cc1ccc(Nc2c(F)cccc2Cl)c(CC(=O)O)c1`, for which the nuclear beta-catenin stimulation is 1% (inactive) in test [1] (at 10 µM) and 3.4% in test [1] (stimulation, at 2 µM). Besides, in test [2], the insulin secretion stimulation is -0.3% (inactive). In addition, the viability decrease in test [3] was 0.4% (inactive). Moreover, in [4], the tube area decrease was -20.6% (active). In addition, the GLP1 secretion stimulation in [5] was 3.1% (inactive). Besides, the inhibition of viability in test [6] was -25.8% (inactive). Besides, the viability decrease (inhibition) in test [7] was -2.2% (inactive); in test [8] it was -9.1% (inactive). Moreover, the fold change was 0.931 (inactive) in test [9] (setting [17]); 0.932 and 0.672 in [9] (setting [18]). In addition, the cell count was 8200 and 8630 in test [9] (setting [19]); 8810 and 9270 in test [9] (setting [20]). Moreover, the results for the z-score in test [10] (setting [21]) and in [10] (setting [22]) were -0.194 (inactive) and 0.00857, respectively. Further, the remaining NAD in test [11] is 10 nM (inactive).

`C[C@H](NCCc1ccc(O)cc1)[C@H](O)c1ccc(O)cc1`: the fluorescence slope change in test [12] is 27.4% (inactive). Also, the survival in [13] was 5.58 (inactive). Also, the parasite load remaining in test [14] is 80.4% (inactive) and 86.8% (inactive). The viability (commonly a read-out of living cells in per cent, often relative to untreated cells) in [14] is 111% and 73.3%. Besides, the nuclear beta-catenin stimulation is -1.4% (inactive) in [1] (at 10 µM) and -0.2% in test [1] (stimulation, at 2 µM). Further, the insulin secretion stimulation in test [2] was 4.3% (inactive). The viability decrease in test [3] was -8.6% (inactive). In test [4], the tube area decrease is 5.1% (inactive). Further, in [5], the GLP1 secretion stimulation is -4.3% (inactive). In [6], the inhibition of viability was 4.7% (inactive). Moreover, the values for the viability decrease (inhibition) in test [7] and in [8] were 0.4% (inactive) and -16.7% (inactive), respectively. In addition, the fold change in test [9] (setting [17]) is 0.881 (inactive) and 0.9 (inactive); in test [9] (setting [18]), 1.49 and 0.723. Moreover, the cell count in test [9] (setting [19]) is 8830 and 9090; in [9] (setting [20]), 10000 and 10100. Moreover, the z-score is -0.276 (inactive) and 0.441 (inactive) in [10] (setting [21]); -0.155 and 0.32 in test [10] (setting [22]). The luciferase signal in test [15] is 96 AU (inactive).

For `O=C(O)COC(=O)Cc1ccccc1Nc1c(Cl)cccc1Cl`, the survival in [13] was 18.6 (inactive). Also, the parasite load remaining in [14] was 25.9% (inactive) and 102% (inactive) and 21.3% (inactive). Moreover, the viability in test [14] was 47% and 92.7% and 77%. The nuclear beta-catenin stimulation is 1.1% (inactive) in test [1] (at 10 µM) and -1% in test [1] (stimulation, at 2 µM). Also, in test [2], the insulin secretion stimulation was 3.2% (inactive). For the same molecule, the viability decrease in test [3] is 30.7% (inactive). In addition, the tube area decrease in test [4] was -0.5% (inactive). In addition, the GLP1 secretion stimulation in [5] is 1% (inactive). Besides, in test [6], the inhibition of viability is 26% (inactive). Besides, the viability decrease (inhibition) is 83.7% (active) in [7] and 20.5% (inactive) in test [8]. In addition, the fold change was 0.899 (inactive) and 0.88 (inactive) in [9] (setting [17]); 1.19 and 1.2 in test [9] (setting [18]). Also, the cell count is 8790 and 10000 in test [9] (setting [19]); 9770 and 11400 in test [9] (setting [20]). Besides, the z-score was -0.0312 (inactive) and 0.298 (inactive) in [10] (setting [21]); -0.0287 and -0.406 in test [10] (setting [22]); 0.67 (inactive) in [16]. The remaining NAD in [11] is 10 nM (inactive).

For the molecule `O=C(O)Cc1sc(-c2ccccc2)nc1-c1ccc(Cl)cc1`, in test [14], the parasite load remaining was 43.2% (inactive). Also, in [14], the viability is 106%. Also, the nuclear beta-catenin stimulation in test [1] (at 10 µM) is -0.8% (inactive); in test [1] (stimulation, at 2 µM), -0.1%. In addition, the insulin secretion stimulation in test [2] was 3.3% (inactive). Also, the viability decrease in test [3] is 18.7% (inactive). Besides, the tube area decrease in [4] was 11.7% (inactive). Besides, in test [5], the GLP1 secretion stimulation is -0.5% (inactive). In addition, the inhibition of viability in test [6] is 43.2% (inactive). In addition, the figures for the viability decrease (inhibition) in [7] and in test [8] were 32.4% (inactive) and 16.6% (inactive), respectively. Moreover, the values for the fold change in [9] (setting [17]) and in [9] (setting [18]) were 0.887 (inactive) and 0.944, respectively. For the same molecule, the cell count turned out to be 10000 in test [9] (setting [19]) and 11300 in [9] (setting [20]). In addition, the z-score in [10] (setting [21]) is -0.576 (inactive) and -0.0336 (inactive); in [10] (setting [22]), -0.115 and 0.182; in [16], 1.28 (inactive).
